Inhibition data for 100 molecules are collected here from PubChem BioAssay AID1209 (Sanford-Burnham Center for Chemical Genomics, 2008).

Screen size: about 190,000 compounds; about 810 (0.43%) were called active. Only a selection was taken, and actives are over-represented in it overall. A number with no mark means an inactive call. Rule as the data show it: active = inhibition above about 50%; inactive = the rest.

The target of this experiment is Mannose-6-phosphate isomerase (Homo sapiens) (UniProt P34949). Nature of the experiment: inhibitors of human PMI, primary screen, biochemical, fluorescence intensity, coupled assay (AID 1209).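 Also: plate controls were DMSO vehicle for no effect and wells lacking substrate for full effect.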 Conditions: purified PMI enzyme, at 20 µM, hits give high values.
Chain of Mannose-6-phosphate isomerase (Homo sapiens) (P34949 whole entry, looked up): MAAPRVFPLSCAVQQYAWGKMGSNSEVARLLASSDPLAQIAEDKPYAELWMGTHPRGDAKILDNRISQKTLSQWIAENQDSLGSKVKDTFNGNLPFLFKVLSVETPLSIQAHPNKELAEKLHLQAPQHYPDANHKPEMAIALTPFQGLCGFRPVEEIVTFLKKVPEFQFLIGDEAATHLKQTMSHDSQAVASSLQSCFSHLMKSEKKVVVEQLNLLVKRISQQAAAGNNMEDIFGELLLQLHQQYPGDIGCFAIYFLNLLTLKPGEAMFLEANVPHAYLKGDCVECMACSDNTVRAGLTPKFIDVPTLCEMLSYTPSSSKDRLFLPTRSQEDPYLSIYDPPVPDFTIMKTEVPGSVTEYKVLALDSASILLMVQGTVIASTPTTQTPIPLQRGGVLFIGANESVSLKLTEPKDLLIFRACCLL
For orientation: inhibition means the relative decrease from the control value, in per cent. For the molecule `Cc1ccc(OCC(=O)N/N=C/c2ccco2)cc1`, the inhibition was -1.5%. Then `O=C(CCNC(=O)c1ccco1)Nc1ccc(Cl)cc1`, with 4.4%; and `COCCn1c(=NC(=O)C2COc3ccccc3O2)sc2cc(S(N)(=O)=O)ccc21` (stereo not given), with 12.8%. `CCO[C@H]1OC(C(=O)N2CCN(Cc3ccc4c(c3)OCO4)CC2)=C[C@@H](c2ccccc2)[C@@H]1CCCO`: the inhibition is 7.5%. In the case of `CCc1nn(C(C)C(=O)N2CCN(Cc3ccccc3)CC2)c(=O)c2cc3occc3n12` (stereo not given), the inhibition was 16.5%. Then `O=C(NC1CCCC1)c1sc(=S)n2c1[nH]c(=O)c1ccccc12`, with -4.7%; and `O=C(Cn1cc(C(F)(F)F)ccc1=O)N/N=C/c1ccc(F)cc1`, with -3.8%. With `O=C(Nc1ccc(Br)cc1)c1ccccc1CC[N+](=O)[O-]` the figure was 17.3%; with `COc1ccc(NC(=O)c2cccc(S(=O)(=O)Nc3ccc(Br)cc3)c2)cn1`, 12.5%. Consider `COc1ccc(/C(N)=N/OC(=O)CSc2ccc(C)cc2)cc1OC`, for which the inhibition is 14.6%. Then `CCN(CC)c1ccc(NC(=O)c2ccccc2Br)cc1S(=O)(=O)Nc1ccccc1OC`, with 63.9% (active); and `Cc1cc(C)nc(NC(=O)c2c(-c3c(Cl)cccc3Cl)noc2C)n1`, with 9.1%; and `O=C(C1=C(c2ccccc2)C(=O)c2ccccc2C1=O)c1ccccc1`, with 48.7%. Then `CC(C)C(=O)Nc1cccc(C(=O)N2CCCCC2C)c1` (stereo not given), with 15.5%. With `Cc1ccc(S(=O)(=O)N/N=C/c2ccc(OS(=O)(=O)c3ccc(C)c([N+](=O)[O-])c3)cc2)cc1`, the inhibition was 1.6%. Then `C=CCn1c(NCCOC)nc2c1c(=O)n(C)c(=O)n2C`, with -2.8%; and `O=C(O)CNC(=O)CC1S/C(=N/N=C/c2ccccc2O)NC1=O` (stereo not given), with -8.1%; and `Cc1ccc(C2NC(=O)NC3=C2CCc2ccccc23)cc1` (stereo not given), with 10.5%. Then `COc1ccc(S(=O)(=O)NCC(=O)N(CC(=O)NC(C)(C)C)Cc2cccs2)cc1`, with 110% (active); and `O=[N+]([O-])c1ccc(Sc2n[nH]c(-c3ccncc3)n2)nc1`, with 60.8% (active). Turning to `C/C(=C\C(=O)c1ccccc1)NNc1nc2ccccc2s1`, the inhibition was -3.4%.

In the case of `Cc1ccc(O)c(CNc2cccc3cccnc23)c1`, the inhibition was 34.8%. For `COc1cc(C(=O)O/N=C2\C=CC(=O)C=C2C)cc(OC)c1OC`, the inhibition is 46.4%. As to `O=C(Cc1ccc(Cl)cc1Cl)NCC1(N2CCOCC2)CCCCC1`, the inhibition is 14.5%.

On to `COc1ccc(NS(=O)(=O)c2ccc(N3CCOCC3)c(NC(=O)c3ccc(F)cc3)c2)cc1`, for which the inhibition is 11.8%. On to `COc1ccccc1NC(=S)Nc1cccc2cnccc12`, for which the inhibition was 69.6% (active). Turning to `O=C(Cc1csc(NC(=O)c2ccccc2)n1)NO`, the inhibition is 67.6% (active). Consider `Cc1ccc(C(=O)CSc2ncn[nH]2)cc1`, for which the inhibition is -6.3%. As to `CCSc1nnc(NC(=O)c2ccc(S(=O)(=O)N(C)C)cc2)s1`, the inhibition is -9.1%.

Consider `Cc1cccc(CSc2nc(N)c(C#N)c(-c3cccs3)c2C#N)c1`, for which the inhibition was 6.6%. With `Cc1sc(NC(=O)CCl)c(C(=O)c2ccccc2)c1C`, the inhibition is 23.2%. With `NC(CO)C(=O)NNCc1ccc(O)c(O)c1O` (stereo not given), the inhibition was 78% (active). Then `Cc1cccc(NCCC(=O)c2ccc([N+](=O)[O-])cc2)c1C`, with 76.2% (active); and `COC(=O)c1cc(=O)nc2sc(-c3cccs3)nn12`, with 7.5%; and `O=[N+]([O-])c1ccc(N/N=C/c2cccc(O)c2O)c(S(=O)(=O)N2CCOCC2)c1`, with 16.7%. With `O=C(Cc1ccccc1)Nc1ccccc1C(=O)O` the figure was -3%.

For the molecule `COc1ccc(-n2c(=S)[nH]c3sc4c(c3c2=O)CCc2ccccc2-4)cc1`, the inhibition is 57.8% (active). For the molecule `CCOc1ccc(OCCn2c(=S)[nH]c3c(N)ncnc32)cc1`, the inhibition was 11%. Then `COC(=O)c1cc(OC)nc2c1c(=O)n(C)c(=O)n2C`, with -3.1%; and `O=[N+]([O-])c1cc2c(cc1C=Nc1ccccc1)OCO2`, with 55.1% (active); and `Cc1cc(C(=O)Nc2cccc3ccccc23)n(-c2ccccc2)n1`, with -11.6%. Then `O=C1NC(=O)C(Nc2cccc3ccccc23)S1` (stereo not given), with -0.5%; and `CN1C=C/C(=C\c2cc[n+](C)c3ccccc23)c2ccccc21`, with 59.2% (active); and `O=C(O)/C=C/C(=O)c1ccc2c(c1)NC(=O)CO2`, with 64.4% (active). As for `COC(=O)C1=C(C(=O)OC)SC(=C2C(=S)C(C)(C)N(C(=O)CC(C)C)c3ccccc32)S1`, the inhibition is 38.8%. With `O=C(NC1CCSC1=O)C1CCCCC1` (stereo not given) the figure was -2.2%. Then `COc1ccc2c(c1)CCc1sc(NC(=O)c3ccco3)nc1-2`, with 31.4%. With `CN1CCN(NC(=S)Nc2ccc(OC(F)F)cc2)CC1`, the inhibition was -15.1%. On to `Cc1nc2ccc(NC(=S)NCCCO)cc2nc1C`, for which the inhibition is -27.3%. For `CCN(CCNC(=O)C1CCN(S(=O)(=O)c2cccc3cccnc23)CC1)c1ccccc1`, the inhibition was 8.4%. For the molecule `O=C(N/N=C\c1ccc(-c2ccccc2[N+](=O)[O-])o1)C1COc2cc3ccccc3cc2O1` (stereo not given), the inhibition was 70.2% (active). Take `COC(=O)c1cccc(NC(N)=S)c1`: the inhibition was -7.9%. Then `O=C(NC1CCCCCC1)C(=S)N1CCCC1`, with 4.7%; and `CCOC(=O)c1c(CN2CCC(C)CC2)oc2ccc(OC)cc12`, with -3.3%. With `CCOc1ccc(Cn2nnc(C(=O)Nc3cc(C)cc(C)c3)c2N)cc1` the figure was 18.5%; with `CCOC(=O)N1CCN(c2nc(C)cc(C(F)(F)F)n2)CC1`, 15.5%; with `COc1ccc(OC)c(C(=O)COC(=O)c2cc(C)oc2C)c1`, -24.4%.

`O=C(CSc1nc2c(sc3ccccc32)c(=O)n1CCO)NCC1CCCO1` (stereo not given): the inhibition is 54% (active). Turning to `O=C(CCNc1cccc(F)c1)c1cccc([N+](=O)[O-])c1`, the inhibition was 37.8%. Turning to `O=C1CCC([N+](=O)[O-])C(c2cccc(Cl)c2Cl)N1` (stereo not given), the inhibition is -4.8%. As to `COc1cc(/C=N/Nc2ccc(C(F)(F)F)cn2)ccc1O`, the inhibition is 7.1%.

As to `COc1ccc(NC(=O)CSc2nc3c(c(-c4cccs4)c2C#N)CN(C)CC3)cc1OC`, the inhibition was 59.8% (active). With `COc1ccc(N/C=C2\CCc3ccccc3C2=O)cc1` the figure was 97.9% (active); with `NC1=NC2CS(=O)(=O)CC2S1` (stereo not given), 2.4%; with `CC(SCC(=O)Nc1ccc(S(=O)(=O)N2CCCCC2)cc1)C(=O)O` (stereo not given), 3.5%. Then `Cc1ccc(C(=O)CC2(O)C(=O)N(C)c3ccccc32)s1` (stereo not given), with 8.1%; and `S=c1[nH]nc(Cc2ccc(Br)cc2)n1/N=C/c1ccc(Cl)cc1`, with 51.1% (active); and `COc1cc(/C=C2\NC(=S)N(C)C2=O)ccc1O`, with -2.1%. Regarding `COc1cc(O)c2c(c1)OC(c1ccc(O)cc1)CC2=O` (stereo not given), the inhibition is -1.3%. Turning to `O=c1c(C/C=C/c2ccccc2)c(O)ccn1Cc1ccc(Cl)cc1Cl`, the inhibition is 13.5%. Regarding `Cc1c(Br)c([N+](=O)[O-])nn1CC(=O)NCc1ccccc1`, the inhibition is 1.2%. Then `O=C(CSC(=S)N1CCCC1)c1cc(Br)cc(Br)c1O`, with 33.3%. For `CCOc1ccccc1CN1CCN(S(=O)(=O)CC)CC1`, the inhibition was 3.5%. On to `Cc1ncc(CO)c(/C=N/NC(=O)c2ccc(Br)cc2)c1O`, for which the inhibition was 15.7%. On to `O=S(=O)(c1ccc(Br)s1)N1CCC(Cc2ccccc2)CC1`, for which the inhibition is 1.1%.

Take `CC(C)(C)NC(=O)CN(Cc1cccs1)C(=O)CNS(=O)(=O)c1ccccc1`: the inhibition is -0.6%. Then `CCOC(=O)c1sc(NC(=O)CSc2nnnn2-c2ccccc2)c(C(=O)OCC)c1C`, with 14.3%; and `O=C(Nc1cc(S(=O)(=O)N2CCOCC2)ccc1N1CCCCC1)c1cc(-c2ccccn2)nc2ccccc12`, with 52.8% (active); and `CCOC(=O)C1=C(C)N[C@@]2(O)c3ccccc3C(=O)[C@@]12O`, with 21%.

As to `CC(NC(=O)COC(=O)c1ccco1)c1ccccc1` (stereo not given), the inhibition is 6.4%. With `Nc1nnc(-c2ccncc2)s1`, the inhibition is 13.4%.

In the case of `O=C(CCNC(=O)c1ccccc1Cl)Nc1ccc(Br)c(C(F)(F)F)c1`, the inhibition is 15%. Then `CC(=O)Nc1ccc(/C=N/Nc2nc3ccccc3[nH]2)cc1`, with 20.8%. Turning to `CCCOC(=O)c1c(N)sc(C(=O)OCC)c1C`, the inhibition is 2.1%. For the molecule `C[N+]1(CC(O)COCC2COc3ccccc3O2)CCOCC1` (stereo not given), the inhibition is 66.2% (active). With `CCOc1cc(-c2nc(-c3ccccc3)c(-c3cc([N+](=O)[O-])ccc3C)[nH]2)ccc1O` the figure was 14.4%. On to `CC(C)CC(=O)Nc1cccc(NC(=O)CC(C)C)n1`, for which the inhibition is -6.8%.

In the case of `N#Cc1c(NCCCO)nc(-c2ccccc2)c2c1CCCC2`, the inhibition was 13.8%. Then `CCCCCN(C(=O)NC(=O)Nc1nncs1)S(C)(=O)=O`, with -0.4%; and `Cc1cc2n(n1)SC(Nc1ccc(F)cc1)N2` (stereo not given), with 64.5% (active); and `O=C(CCN1CCOCC1)c1ccc(Cl)cc1`, with 25.9%. Then `COc1ccc(OC)c(-n2nnnc2SCC(=O)Nc2ccc3c(c2)OCCO3)c1`, with 14.4%; and `COc1ccc(C(=O)CNc2ccc3ccccc3c2)cc1`, with 76.9% (active).

With `CCOC(=O)c1c(-c2ccc(C)cc2)cn2ccccc12`, the inhibition was -10.2%.

Regarding `FC(F)(F)c1cnc(/C=C/Nc2ccccc2Cl)c(Cl)c1`, the inhibition was 12.3%. Take `O=C(CCN1CCCCC1)c1ccc2c(c1)OCCO2`: the inhibition was 36.1%. As to `CC1CCN(c2ccc(NC(=O)Cc3ccccc3)cc2)CC1`, the inhibition is 13.5%. Then `CC(=O)Nc1ccc(S(=O)(=O)Nc2ccc(C)c([N+](=O)[O-])c2)cc1`, with 114% (active); and `O=S(=O)(Nc1cc(Sc2cccc3cccnc23)c(O)c2ccccc12)c1ccccc1`, with 9.2%.

For `COCCNC(=O)C(c1cccs1)N(C(=O)Cn1nnc2ccccc21)c1cccc(C)c1` (stereo not given), the inhibition was 5.9%.
